The target in the first test is Solute carrier family 2, facilitated glucose transporter member 1 (Homo sapiens) (UniProt P11166). Description: ST_JUDE_LEISH: Cytotoxicity at 2uM final concentration against transgenic Leishmania Mexicana promastigotes LmGLUT1 that are glucose transport deficient and complemented with the human glucose transporter GLUT1. Activity is measured by DNA content using SYBR green in vitro. Type of test: functional.
Solute carrier family 2, facilitated glucose transporter member 1 (Homo sapiens), sequence (P11166 whole entry): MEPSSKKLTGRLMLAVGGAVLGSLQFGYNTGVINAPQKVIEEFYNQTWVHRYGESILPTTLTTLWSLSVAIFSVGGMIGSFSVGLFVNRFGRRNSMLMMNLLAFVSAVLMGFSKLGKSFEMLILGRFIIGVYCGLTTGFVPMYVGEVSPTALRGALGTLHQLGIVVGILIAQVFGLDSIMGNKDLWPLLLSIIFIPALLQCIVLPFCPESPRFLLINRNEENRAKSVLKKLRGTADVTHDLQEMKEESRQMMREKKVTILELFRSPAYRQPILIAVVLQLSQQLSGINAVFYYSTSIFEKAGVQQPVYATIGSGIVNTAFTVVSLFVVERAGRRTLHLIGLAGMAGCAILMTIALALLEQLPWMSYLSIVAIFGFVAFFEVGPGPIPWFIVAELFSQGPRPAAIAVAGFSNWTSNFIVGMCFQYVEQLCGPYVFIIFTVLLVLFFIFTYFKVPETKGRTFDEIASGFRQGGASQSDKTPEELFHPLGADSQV
Consider `Oc1ccc(Nc2ccnc3cc(Cl)ccc23)cc1`, for which the inhibition (commonly the relative decrease from the control value, in per cent) was determined as 3.83%.

In the case of `O=C(NCc1cccc2ccccc12)C(c1cc2ccccc2o1)N1CCN(C(c2ccccc2)c2ccccc2)CC1` (stereo not given), the inhibition came to 3.87%.

Take `Cc1ccc(C)c(Cn2ccc3nc(N)nc(N)c32)c1`: the inhibition stood at 2.05%.

Take `Cc1ccc(Nc2nc3cc(N(C)c4ccnc(Nc5cccc(CCS(C)(=O)=O)c5)n4)ccc3n2C)cc1`: the inhibition is 3.07%.

With `COc1ccc(Cc2c(C)nc3nc(N)nc(N)c3c2C)cc1`, the inhibition is 39%.

With `OC(CNCc1ccccc1OCc1ccccc1)c1cc(Br)cs1` (stereo not given), the inhibition worked out at 3.96%.

Take `O=C(Nc1ccc(C(F)(F)F)cc1)Nc1ccccc1N1CCNCC1`: the inhibition is 2.1%.

As for `CN(Cc1ccccc1)C1CCN(c2cc(NC(=O)c3cccc(F)c3)ccn2)CC1`, the inhibition is 6.87%.

As to `CC(C)CCNC(=N)c1ccc(OCCCCCOc2ccc(C(=N)NCCC(C)C)cc2)cc1`, the inhibition came to 12.4%.

As for `O=C(NC(c1ccccc1)c1ccccc1)C(c1cc2ccccc2o1)N1CCN(C(c2ccccc2)c2ccccc2)CC1` (stereo not given), the inhibition was 4.42%.

As to `CC1CN(c2cnn(C/C=C/c3ccc(NC(=O)c4ccc([N+](=O)[O-])cc4)cc3)c(=O)c2Cl)CC(C)N1` (stereo not given), the inhibition was -0.1%.

Turning to `CC(=O)c1cccc(NC(=O)N2CCCN(CCCCCNC(=O)/C=C/c3ccc(Cl)c(Cl)c3)CC2)c1`, the inhibition is -1.7%.

On to `N#Cc1cccc(NC(=O)Nc2ccc(CC(=O)N3CCc4cc(Cl)c(N5CCN(C/C=C/c6ccccc6)CC5)cc43)cc2)c1`, for which the inhibition worked out at 2.33%.

As to `COc1ccc(NC(=O)C2CCN(CCCCCNC(=O)/C=C/c3ccc(Cl)c(Cl)c3)CC2)cc1`, the inhibition stood at 2.19%.

With `COc1ccc(C(F)(F)F)cc1N1CCN(CCCCNC(=O)c2ccc(NC(=O)c3ccc(Cl)cc3)cc2)CC1`, the inhibition turned out to be 0.14%.

In the case of `COc1ccc2nc(C)cc(N/N=C/c3ccccc3[N+](=O)[O-])c2c1`, the inhibition amounted to 2.3%.

For the compound `O=C(/C=C/c1ccc(Cl)cc1)NCCCCCN1CCN(C(=O)C=Cc2ccc(Cl)c(Cl)c2)CC1`, the inhibition turned out to be 2.44%.

With `Cc1cc(Nc2ccc(OCc3ccccc3Cl)cc2)c2cc(Cl)ccc2n1`, the inhibition came to 19.8%.

Regarding `CCOc1ccc2c(N/N=C/c3cccc([N+](=O)[O-])c3)cc(C)nc2c1`, the inhibition came out at 5.98%.

`Nc1cccc(CNCc2cccc(-c3cccc(-c4nc5cc(C(F)(F)F)ccc5[nH]4)c3)c2)c1`: the inhibition was determined as 1.23%.

For `CO/C(=C\C=C\c1cc2cc(Cl)c(Cl)cc2[nH]1)C(=O)Nc1ccc(NCCN(C)C)nc1`, the inhibition stood at 6.97%.

As for `Cc1nc(N)nc(N)c1-c1ccc(Br)cc1`, the inhibition turned out to be 9.9%.

For the compound `OCC1CCN(Cc2ccc(-c3cccc(-c4nc5cc(C(F)(F)F)ccc5[nH]4)c3)cc2)CC1`, the inhibition is -1%.

As to `Cc1cccc2nc(-c3cccc(-c4cccc(NC(=O)c5cnccc5C(F)(F)F)c4)c3)[nH]c12`, the inhibition amounted to 3.64%.

In the case of `O=C(/C=C/c1ccc(Cl)c(Cl)c1)NC1CCN(Cc2ccc(O)cc2)CC1`, the inhibition was 1.47%.

For the compound `O=C(Nc1ccc2oc(-c3ccc(Br)cc3)nc2c1)c1ccc([N+](=O)[O-])o1`, the inhibition worked out at 10.3%.

With `O=S(=O)(c1c(Cl)cccc1Cl)N1CCCCC(c2ccc(C(F)(F)F)cc2)=N1`, the inhibition came out at 2.16%.

For `NC1CCN(Cc2cccc(-c3ccc(-c4nc5ccccc5[nH]4)cc3)c2)C1` (stereo not given), the inhibition is -1.1%.

`CCNc1cc(C(=O)N[C@@H](Cc2ccco2)[C@H](O)CNC2CCCCC2)cc(N2CCCCS2(=O)=O)c1`: the inhibition amounted to 1.99%.

For the compound `O=C(Nc1ccc(Cn2ncc(N3CCCNCC3)c(Cl)c2=O)cc1)Nc1ccc(C(F)(F)F)cc1`, the inhibition turned out to be 3.47%.

As to `Cc1[nH]c(C)c(-c2ccc(OCc3ccc(F)cc3)cc2)c(=O)c1Br`, the inhibition stood at 0.17%.

`COc1cc2ccccc2c(CNCCCCCCNCc2c(OC)c(OC)cc3ccccc23)c1OC`: the inhibition worked out at 4.39%.

For `CCn1cc(-c2cc(C(=O)Nc3ccc(OC)cc3C)c3ccccc3n2)c(C)n1`, the inhibition worked out at 7.19%.

Regarding `COc1ccccc1NC(=O)CSc1nc2cccnc2n1-c1ccccc1OC`, the inhibition is 0.89%.

In the case of `CC1(CCc2ccccc2)N=C(N)N(Cc2ccccc2)C(=O)C1c1ccc(Cl)c(Cl)c1` (stereo not given), the inhibition amounted to 3.32%.

Turning to `COc1cccc(-c2cc(C(=O)Nc3ccc4[nH]c(-c5ccccc5)nc4c3)[nH]n2)c1`, the inhibition came to 4.77%.

With `CC(C)c1ncc(-c2ccncc2)c(C2CCC(CNC(=O)c3ccncc3)CC2)n1` (stereo not given), the inhibition was determined as 3.67%.

In the case of `Cc1cc(C)c2cc(CNCCCNc3nc4ccccc4[nH]3)[nH]c2c1`, the inhibition was found to be 1.11%.

`Cc1cc(=O)c(-c2ccc(Oc3ccc(OC(F)(F)F)cc3)cc2)c(C)[nH]1`: the inhibition is -0.98%.

For the compound `CNS(=O)(=O)Cc1ccc(Nc2nccc(Nc3cccc4c3cnn4C(=O)Nc3ccccc3)n2)cc1`, the inhibition came out at 4.38%.

A further test deals with Hexose transporter 1 (Plasmodium falciparum) (UniProt O97467). Description: ST_JUDE_LEISH: Cytotoxicity at 2uM final concentration against transgenic Leishmania Mexicana promastigotes LmPfHT that are glucose transport deficient and complemented with the Plasmodium falciparum hexose transporter. Activity is measured by DNA content using SYBR green in vitro. Type of test: functional.
Turning to `Oc1ccc(Nc2ccnc3cc(Cl)ccc23)cc1`, the inhibition is 4.67%.

As for `O=C(NCc1cccc2ccccc12)C(c1cc2ccccc2o1)N1CCN(C(c2ccccc2)c2ccccc2)CC1` (stereo not given), the inhibition was 1.42%.

Regarding `Cc1ccc(C)c(Cn2ccc3nc(N)nc(N)c32)c1`, the inhibition came out at 1.94%.

In the case of `Cc1ccc(Nc2nc3cc(N(C)c4ccnc(Nc5cccc(CCS(C)(=O)=O)c5)n4)ccc3n2C)cc1`, the inhibition amounted to 7.25%.

With `COc1ccc(Cc2c(C)nc3nc(N)nc(N)c3c2C)cc1`, the inhibition amounted to 38.2%.

On to `OC(CNCc1ccccc1OCc1ccccc1)c1cc(Br)cs1` (stereo not given), for which the inhibition was 3.38%.

Consider `O=C(Nc1ccc(C(F)(F)F)cc1)Nc1ccccc1N1CCNCC1`, for which the inhibition was 1.1%.

As to `CN(Cc1ccccc1)C1CCN(c2cc(NC(=O)c3cccc(F)c3)ccn2)CC1`, the inhibition is 8.73%.

Regarding `CC(C)CCNC(=N)c1ccc(OCCCCCOc2ccc(C(=N)NCCC(C)C)cc2)cc1`, the inhibition was determined as 12.5%.

Turning to `O=C(NC(c1ccccc1)c1ccccc1)C(c1cc2ccccc2o1)N1CCN(C(c2ccccc2)c2ccccc2)CC1` (stereo not given), the inhibition was 2.92%.

In the case of `CC1CN(c2cnn(C/C=C/c3ccc(NC(=O)c4ccc([N+](=O)[O-])cc4)cc3)c(=O)c2Cl)CC(C)N1` (stereo not given), the inhibition worked out at 1.74%.

As to `CC(=O)c1cccc(NC(=O)N2CCCN(CCCCCNC(=O)/C=C/c3ccc(Cl)c(Cl)c3)CC2)c1`, the inhibition was -0.03%.

In the case of `N#Cc1cccc(NC(=O)Nc2ccc(CC(=O)N3CCc4cc(Cl)c(N5CCN(C/C=C/c6ccccc6)CC5)cc43)cc2)c1`, the inhibition came out at 4.39%.

`COc1ccc(NC(=O)C2CCN(CCCCCNC(=O)/C=C/c3ccc(Cl)c(Cl)c3)CC2)cc1`: the inhibition amounted to 2.22%.

Take `COc1ccc(C(F)(F)F)cc1N1CCN(CCCCNC(=O)c2ccc(NC(=O)c3ccc(Cl)cc3)cc2)CC1`: the inhibition amounted to 1.22%.

Regarding `COc1ccc2nc(C)cc(N/N=C/c3ccccc3[N+](=O)[O-])c2c1`, the inhibition stood at 2.99%.

Consider `O=C(/C=C/c1ccc(Cl)cc1)NCCCCCN1CCN(C(=O)C=Cc2ccc(Cl)c(Cl)c2)CC1`, for which the inhibition stood at 0.82%.

Turning to `Cc1cc(Nc2ccc(OCc3ccccc3Cl)cc2)c2cc(Cl)ccc2n1`, the inhibition was determined as 16.4%.

On to `CCOc1ccc2c(N/N=C/c3cccc([N+](=O)[O-])c3)cc(C)nc2c1`, for which the inhibition was found to be 4.85%.

Turning to `Nc1cccc(CNCc2cccc(-c3cccc(-c4nc5cc(C(F)(F)F)ccc5[nH]4)c3)c2)c1`, the inhibition is -0.22%.

As to `CO/C(=C\C=C\c1cc2cc(Cl)c(Cl)cc2[nH]1)C(=O)Nc1ccc(NCCN(C)C)nc1`, the inhibition was determined as 6.98%.

On to `Cc1nc(N)nc(N)c1-c1ccc(Br)cc1`, for which the inhibition amounted to 8.21%.

Regarding `OCC1CCN(Cc2ccc(-c3cccc(-c4nc5cc(C(F)(F)F)ccc5[nH]4)c3)cc2)CC1`, the inhibition is 1.12%.

In the case of `Cc1cccc2nc(-c3cccc(-c4cccc(NC(=O)c5cnccc5C(F)(F)F)c4)c3)[nH]c12`, the inhibition amounted to 0.6%.

In the case of `O=C(/C=C/c1ccc(Cl)c(Cl)c1)NC1CCN(Cc2ccc(O)cc2)CC1`, the inhibition was found to be 0.53%.

For the compound `O=C(Nc1ccc2oc(-c3ccc(Br)cc3)nc2c1)c1ccc([N+](=O)[O-])o1`, the inhibition worked out at 6.94%.

On to `O=S(=O)(c1c(Cl)cccc1Cl)N1CCCCC(c2ccc(C(F)(F)F)cc2)=N1`, for which the inhibition turned out to be 4.23%.

Take `NC1CCN(Cc2cccc(-c3ccc(-c4nc5ccccc5[nH]4)cc3)c2)C1` (stereo not given): the inhibition turned out to be 2.18%.

Consider `CCNc1cc(C(=O)N[C@@H](Cc2ccco2)[C@H](O)CNC2CCCCC2)cc(N2CCCCS2(=O)=O)c1`, for which the inhibition stood at 2.4%.

Take `O=C(Nc1ccc(Cn2ncc(N3CCCNCC3)c(Cl)c2=O)cc1)Nc1ccc(C(F)(F)F)cc1`: the inhibition came out at 4.5%.

In the case of `Cc1[nH]c(C)c(-c2ccc(OCc3ccc(F)cc3)cc2)c(=O)c1Br`, the inhibition was -1.87%.

Turning to `COc1cc2ccccc2c(CNCCCCCCNCc2c(OC)c(OC)cc3ccccc23)c1OC`, the inhibition was found to be 3.44%.

Consider `CCn1cc(-c2cc(C(=O)Nc3ccc(OC)cc3C)c3ccccc3n2)c(C)n1`, for which the inhibition came to 4.56%.

Take `COc1ccccc1NC(=O)CSc1nc2cccnc2n1-c1ccccc1OC`: the inhibition came out at 2.24%.

As to `CC1(CCc2ccccc2)N=C(N)N(Cc2ccccc2)C(=O)C1c1ccc(Cl)c(Cl)c1` (stereo not given), the inhibition was 2.08%.

As to `COc1cccc(-c2cc(C(=O)Nc3ccc4[nH]c(-c5ccccc5)nc4c3)[nH]n2)c1`, the inhibition turned out to be 3.14%.

For the compound `CC(C)c1ncc(-c2ccncc2)c(C2CCC(CNC(=O)c3ccncc3)CC2)n1` (stereo not given), the inhibition is -0.19%.

Regarding `Cc1cc(C)c2cc(CNCCCNc3nc4ccccc4[nH]3)[nH]c2c1`, the inhibition was found to be 0.15%.

For the compound `Cc1cc(=O)c(-c2ccc(Oc3ccc(OC(F)(F)F)cc3)cc2)c(C)[nH]1`, the inhibition is -0.47%.

As to `CNS(=O)(=O)Cc1ccc(Nc2nccc(Nc3cccc4c3cnn4C(=O)Nc3ccccc3)n2)cc1`, the inhibition came out at 3.98%.

For the origin of these results see ChEMBL document CHEMBL3433997, “St. Jude Leishmania screening dataset” (2016).
